The values that follow come from PubChem BioAssay (EPA / NIEHS).

Inconclusive results are not listed. Activity calls are given as the source filed them. The calls were made as follows, unless noted: active = hit-call score of the fitted dose curve at least 0.9, where 1 is the maximum; inconclusive = response in the unintended direction; inactive = score below 0.9.

The nature of experiment [1]: TOX21_p53_BLA_p3_viability: Viability Assessment in the Tox21 HCT-116 p53 Agonism Beta-lactamase Assay, Phase 3 (AID 2283593).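 Also: cells exposed to compound for 16 h before reading.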 Put shortly:
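Cellular ATP was quantified by CellTiter-Glo luminescence, read after 30 min at room temperature. Beforehand, HCT116 cells (4000/well) received compound 5 h post-seeding, 217-fold diluted from DMSO, then incubated 16 h at 37C.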

The nature of experiment [2]: TOX21_p53_BLA_p4_viability: Viability Assessment in the Tox21 HCT-116 p53 Agonism Beta-lactamase Assay, Phase 4 (AID 2283597).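 Also: hits lower the luminescence signal meaning cytotoxicity.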 Summed up: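 Cytotoxicity as reduced cellular ATP (CellTiter-Glo luminescence, 30 min room temperature), measured in the same wells following the CCF4 FRET p53 reading. Human HCT-116 cells received compounds in DMSO (217-fold dilution) for 16 h.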

For experiment [3], the target named is Cellular tumor antigen p53 (Homo sapiens) (UniProt P04637). The experiment in a line: TOX21_p53_BLA_p5_ratio: Tox21 HCT-116 p53 Agonism Beta-lactamase Assay, Ratio, Phase 5 (AID 2283599). Put shortly:
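Beta-lactamase reporter ratio (blue 460 nm over green 530 nm, 405 nm excitation) after 2 h CCF4-AM loading, in HCT-116 cells exposed 16 h at 37 C to compounds pinned at 217-fold dilution. Increases relative to DMSO baseline scored.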

For experiment [4] the target is unchanged. Briefly: TOX21_p53_BLA_p4_ratio: Tox21 HCT-116 p53 Agonism Beta-lactamase Assay, Ratio, Phase 4 (AID 2283601). Put shortly:
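Signal is the blue/green (460nm/530nm) ratio of cleaved versus uncleaved CCF4-AM substrate, read after 2 h substrate loading. Cells were HCT116 carrying the p53-responsive beta-lactamase reporter, dosed 16 h at 37C, 5% CO2; CellTiter-Glo measured in parallel.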

A short description of experiment [5]: TOX21_p53_BLA_p5_viability: Viability Assessment in the Tox21 HCT-116 p53 Agonism Beta-lactamase Assay, Phase 5 (AID 2283600). Put shortly: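 Viability came from CellTiter-Glo ATP luminescence, read after 30 min at room temperature. Before this, HCT-116 p53-bla cells (4000/well) had 16 hours of compound exposure at 37C, with DMSO stocks diluted 217-fold on transfer.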

In experiment [6] the target is Cellular tumor antigen p53 (Homo sapiens) (UniProt P04637). Briefly: TOX21_p53_BLA_p3_ratio: Tox21 HCT-116 p53 Agonism Beta-lactamase Assay, Ratio, Phase 3 (AID 2283596). Put shortly: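 Cells were seeded at 4000/well, rested 5 h at 37C, then dosed with DMSO compound solutions (217-fold dilution) for 16 h. CCF4-AM substrate was loaded for 2 h at room temperature, and the 460/530 nm emission ratio was fitted for gain of signal versus DMSO.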
Chain of Cellular tumor antigen p53 (Homo sapiens) (P04637 whole entry, looked up): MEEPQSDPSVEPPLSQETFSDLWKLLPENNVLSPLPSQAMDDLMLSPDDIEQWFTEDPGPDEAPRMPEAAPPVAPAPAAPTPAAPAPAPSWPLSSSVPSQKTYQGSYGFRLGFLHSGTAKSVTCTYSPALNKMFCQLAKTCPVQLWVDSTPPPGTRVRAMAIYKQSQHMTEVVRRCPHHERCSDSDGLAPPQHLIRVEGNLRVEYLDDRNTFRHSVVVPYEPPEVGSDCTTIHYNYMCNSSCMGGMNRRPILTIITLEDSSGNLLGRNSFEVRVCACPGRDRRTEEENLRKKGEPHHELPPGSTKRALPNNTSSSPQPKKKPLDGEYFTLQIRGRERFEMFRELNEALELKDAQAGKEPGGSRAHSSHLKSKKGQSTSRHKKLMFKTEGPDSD

For experiment [7], the target named is Thyroid hormone receptor alpha (Rattus norvegicus) + Thyroid hormone receptor beta (Rattus norvegicus) (UniProt P18113+P63059). The experiment in a line: TOX21_TR_LUC_GH3_Antagonist_Followup: Tox21 GH3 Thyroid Hormone Receptor Antagonism Luciferase Follow-Up Assay (AID 2283942). Summed up: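 Loss of T3-driven (1.0 nM final) reporter activity in GH3 cells was read by ONE-Glo luminescence after 24 h incubation at 37C; 15-point compound series spanned 92 uM to 5nM final, 1,500 cells/well.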

The target of experiment [8] is THRB (gene 7068) (UniProt P10828). The experiment in a line: TOX21_TRB_BLA_Antagonist_Followup_ratio: Tox21 Thyroid Hormone Receptor beta Antagonism Beta-lactamase (BLA) Follow-Up Assay, Ratio (AID 2283958). Put shortly:
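Cells were plated and allowed to attach for 5 h, then dosed with compounds in DMSO at 11 concentrations for 18 h at 37C. Beta-lactamase reporter activity was measured via CCF4-AM FRET as the 460:530 nm ratio.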

A short description of experiment [9]: TOX21_TRB_BLA_Antagonist_Followup_viability: Viability Assessment in the Tox21 Thyroid Hormone Receptor beta Antagonism Beta-lactamase (BLA) Follow-Up Assay (AID 2283961). Put shortly: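 ATP-based CellTiter-Glo luminescence (30 min, room temperature) run in the same wells as the TRβ-bla readout. Cells: GeneBLAzer HEK293T expressing GAL4-TRβ LBD, exposed 18 h at 37C to compounds at 11 concentrations in triplicate, stripped-serum medium.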

Experiment [10] concerns the target THRB (gene 7068) (UniProt P10828). Briefly: TOX21_TRB_COA_Antagonist_Followup_ratio: Tox21 Thyroid Hormone Receptor beta Antagonism through Coactivator Recruitment Follow-Up Assay, Ratio (AID 2283967). Put shortly: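 Coactivator recruitment to the GST-tagged TRb ligand-binding domain (5.0 nM) was read as the 520/495 nm TR-FRET ratio, using 200 nM fluorescein SRC-2 peptide and 2 nM terbium anti-GST. Scaled between DMSO and T3 wells; loss of signal fitted.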

Experiment [11] has as its target Retinoic acid receptor RXR-alpha (Homo sapiens) (UniProt P19793). Briefly: TOX21_TR_RXR_BLA_Antagonist_Followup_ratio: Tox21 Thyroid Hormone Receptor beta Retinoid X Receptor alpha (RXRa) Antagonism Beta-lactamase (BLA) Follow-Up Assay, Ratio (AID 2283972). Summed up:
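After 5 h attachment at 37C, HEK293T RXRa-bla cells (2,500/well, 2% charcoal-stripped FBS, no phenol red) received compounds at 11 concentrations in triplicate for 16 h. Beta-lactamase read as 460:530 nm ratio after 2 h RT substrate loading.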

A short description of experiment [12]: TOX21_TR_RXR_BLA_Antagonist_Followup_viability: Viability Assessment in the Tox21 Thyroid Hormone Receptor beta Retinoid X Receptor alpha (RXRa) Antagonism Beta-lactamase (BLA) Follow-Up Assay (AID 2283979). Summed up:
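Follow-up compounds (11 concentrations, triplicate) were incubated 16 h at 37C/5% CO2 with HEK293T RXRa-bla cells seeded at 2,500/well in charcoal-stripped-serum medium. ATP content by CellTiter-Glo luminescence gave viability; curves fitted in both directions against DMSO.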

Experiment [13] is described as follows: CCTE_Harrill_HTTr_Viability_MCF7: CCTE's 6-hour Cell Viability Assessment for the High-Throughput Transcriptomics (HTTr) Platform, in MCF-7 cells cultured in DMEM + 10% fetal bovine serum, Harrill Lab (AID 2284010; active = hit-call score of the fitted dose curve at least 0.9, where 1 is the maximum; inactive = score below 0.9). Summed up: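 Read-out is propidium iodide gain of signal by high-content imaging, reflecting membrane integrity loss. Measurements are taken 6 h after dosing, eight concentrations per chemical, with DMSO serving as baseline for bidirectional curve fitting.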

A short description of experiment [14]: CCTE_Harrill_HTTr_CellCount_MCF7: CCTE's Cell Proliferation Assessment for the High-Throughput Transcriptomics (HTTr) Platform, Harrill Lab (AID 2284012).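 Also: cells exposed to compound for six hours; intended direction is loss of nuclei count meaning fewer cells.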 Put shortly: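 Cell count served as viability reporter: loss of Hoechst-stained nuclei, counted by high content imaging, marks decreased growth or survival. Exposure was 6 h in MCF-7 cells across eight concentrations, with DMSO as baseline.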

Chain of THRB (gene 7068) (P10828 whole entry, looked up, the tested form may be a part): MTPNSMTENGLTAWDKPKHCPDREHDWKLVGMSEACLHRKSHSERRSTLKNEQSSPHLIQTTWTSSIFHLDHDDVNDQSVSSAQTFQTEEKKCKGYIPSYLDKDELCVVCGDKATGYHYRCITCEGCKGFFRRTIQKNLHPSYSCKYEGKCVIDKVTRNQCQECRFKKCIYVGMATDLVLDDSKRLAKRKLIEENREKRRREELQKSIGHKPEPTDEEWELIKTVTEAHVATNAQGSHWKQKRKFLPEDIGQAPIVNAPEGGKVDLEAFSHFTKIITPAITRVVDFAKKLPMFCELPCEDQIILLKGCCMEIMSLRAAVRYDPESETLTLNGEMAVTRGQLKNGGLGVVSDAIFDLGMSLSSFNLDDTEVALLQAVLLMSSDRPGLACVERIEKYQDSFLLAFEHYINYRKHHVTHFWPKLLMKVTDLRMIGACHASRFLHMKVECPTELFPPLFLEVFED
Chain of Retinoic acid receptor RXR-alpha (Homo sapiens) (P19793 whole entry, looked up): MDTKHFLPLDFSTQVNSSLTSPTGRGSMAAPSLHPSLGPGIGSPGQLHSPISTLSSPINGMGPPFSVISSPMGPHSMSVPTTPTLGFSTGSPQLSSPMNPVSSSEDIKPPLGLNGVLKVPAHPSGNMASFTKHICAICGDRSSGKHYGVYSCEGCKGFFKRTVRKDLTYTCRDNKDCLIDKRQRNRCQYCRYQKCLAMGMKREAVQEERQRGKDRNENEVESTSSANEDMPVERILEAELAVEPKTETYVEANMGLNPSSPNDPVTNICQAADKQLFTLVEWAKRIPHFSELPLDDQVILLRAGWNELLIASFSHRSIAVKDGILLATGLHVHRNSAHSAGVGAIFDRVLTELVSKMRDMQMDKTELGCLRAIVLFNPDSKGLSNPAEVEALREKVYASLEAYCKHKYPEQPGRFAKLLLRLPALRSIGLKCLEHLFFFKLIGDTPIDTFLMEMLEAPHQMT

In the case of `CCCCCCCCCCCC[N+](C)(C)CCCS(=O)(=O)[O-]`, the compound was classed as inactive in [1], in experiment [2], in [3] and in experiment [4].
With `O=C1N=C2SCCN2C(=O)C1Cc1ccc(Cl)cc1` (stereo unspecified), the compound was called inactive in experiment [1], in experiment [2] and in [5].
As to `Nc1cc(C(=O)O)c(O)c(S(=O)(=O)O)c1`, the compound was called inactive in [1], in experiment [3] and in experiment [5].
Regarding `COC(=O)c1cc(C(=O)OC)cc(S(=O)(=O)O)c1`, the compound was called inactive in experiment [1], in experiment [3] and in [5].
For the compound `C/C=C(/CC[C@@H](C)[C@H]1CC[C@H]2C3=CC[C@H]4[C@H](C)[C@@H](O)CC[C@]4(C)[C@H]3CC[C@]12C)C(C)C`, the outcome in experiment [1], in experiment [2] and in [5] was inactive.
With `CC(=O)Nc1ccc(S(=O)(=O)Nc2cc(C)on2)cc1`, the compound was called inactive in [1] and in experiment [3].
For the compound `CC(=O)OCC(=O)[C@@]1(O)CC[C@H]2[C@@H]3C[C@H](C)C4=CC(=O)C=C[C@]4(C)[C@H]3[C@@H](O)C[C@@]21C`, the call in experiment [1], in [2], in experiment [3] and in [4] was inactive.
On to `COc1cc(C[C@@H]2NCCc3cc(O)c(O)cc32)cc(OC)c1OC`, for which the call in experiment [1], in [6], in experiment [5] and in experiment [4] was inactive.
As to `C=CCSSCCC`, the call in [1] and in experiment [2] was inactive.
As for `Cc1c(O)cc2c(c1C)O[C@](C)(CCC[C@H](C)CCC[C@H](C)CCCC(C)C)CC2`, the result in [1], in [2] and in [4] was inactive.
Turning to `CCC=C1OC(=O)c2ccccc21`, the outcome in experiment [1], in experiment [2], in experiment [5] and in experiment [4] was inactive.
Regarding `CN1C(C(=O)Nc2ccccn2)C(=O)c2sc(Cl)cc2S1(=O)=O` (stereo unspecified), the call in experiment [1], in experiment [2], in [3] and in [4] was inactive.
As for `COC(=O)[C@@H](N)Cc1ccc(O)c(O)c1`, the outcome in experiment [1] and in experiment [3] was inactive.
For `CCCCOC(=O)C(=O)OCCCC`, the call in [1], in [2], in experiment [3], in experiment [5] and in experiment [4] was inactive.
`CCCCC(=O)O[C@]1(C(=O)CO)CC[C@H]2[C@@H]3CCC4=CC(=O)CC[C@]4(C)[C@H]3[C@@H](O)C[C@@]21C`: the result in experiment [1], in [2], in experiment [5] and in [4] was inactive.
On to `COc1ccc(CC2c3cc(OC)c(OC)cc3CC[N+]2(C)CCC(=O)OCCCCCOC(=O)CC[N+]2(C)CCc3cc(OC)c(OC)cc3C2Cc2ccc(OC)c(OC)c2)cc1OC` (stereo unspecified), for which the compound was classed as inactive in [1] and in [2].
Consider `Cc1ccc(C(C)(C)c2ccc(C)cc2)cc1`, for which the result in [1], in experiment [6] and in [4] was inactive.
In the case of `CC(CC(=O)O)CC(C)(C)C` (stereo unspecified), the compound was classed as inactive in [1], in experiment [2] and in [5].
As to `CC(C)Cc1ccc([C@H](C)C(=O)O)cc1`, the compound was called inactive in experiment [1], in [2] and in experiment [5].
Regarding `CC(=O)CC(=O)Nc1ccc(S(=O)(=O)O)cc1`, the compound was called inactive in [1], in experiment [2] and in experiment [4].
As to `CS(=O)(=O)O`, the result in experiment [1], in [2] and in experiment [3] was inactive.
In general, AC50 refers to the concentration at which the activity in the assay is half-maximal. Consider `CN1CCCC(CC2c3ccccc3Sc3ccccc32)C1` (stereo unspecified), for which the call (in experiment [1]; in [6]; in [5]; in the experiment with THRB (gene 7068) [8]; with THRB (gene 7068) [10]; in experiment [11]) was inactive. In addition, the compound was called inactive in [12]. Further, the half-maximal activity concentration (AC50) is 15.5 µM (active) in [7] and 8.56 µM (active) in experiment [9].
For `CCC(=O)OC(OP(=O)(CCCCc1ccccc1)CC(=O)N1C[C@H](C2CCCCC2)C[C@H]1C(=O)O)C(C)C` (stereo partly specified), the call in [1], in [2] and in experiment [5] was inactive.
As to `C=CCCCCCCCCCCC`, the result in experiment [1], in experiment [2], in [3] and in [4] was inactive.
For `CCCCCCCCCCCCCC=O`, the compound was classed as inactive in experiment [1] and in experiment [3].
For the compound `CC(C)(O)CCC(C)(C)O`, the compound was called inactive in [1] and in [2].
On to `Nc1ccc(C(=O)NCC(=O)O)cc1`, for which the compound was classed as inactive in experiment [1], in [6], in [3] and in experiment [4].
For the compound `C=CC(=O)NC(C)C`, the outcome in experiment [1], in experiment [2] and in experiment [4] was inactive.
Turning to `O=C(O)/C=C/c1cnc[nH]1`, the call in experiment [1], in [2] and in experiment [4] was inactive.
With `CCNC(=O)[C@@H]1CCCN1C(=O)[C@H](CCCN=C(N)N)NC(=O)[C@H](CC(C)C)NC(=O)[C@@H](CC(C)C)NC(=O)[C@H](Cc1ccc(O)cc1)NC(=O)[C@H](CO)NC(=O)[C@H](Cc1c[nH]c2ccccc12)NC(=O)[C@H](Cc1cnc[nH]1)NC(=O)[C@@H]1CCC(=O)N1`, the compound was called inactive in experiment [1] and in experiment [3].
On to `CC(C)(C)C(=O)OCOP(=O)(COCCn1cnc2c(N)ncnc21)OCOC(=O)C(C)(C)C`, for which the outcome in experiment [6] and in [2] was inactive.
On to `CCCCNc1c(C(=O)OCC)c(C)nc2c1cnn2CC`, for which the result in experiment [1], in [5] and in [4] was inactive.
`O=C(O[C@@H](C(=O)O)[C@@H](OC(=O)c1ccccc1)C(=O)O)c1ccccc1`: the compound was classed as inactive in [1], in [3] and in experiment [5].
On to `CCCCC(CC)COC(=O)CC#N` (stereo unspecified), for which the result in experiment [1], in experiment [5], in experiment [4], in [13] and in experiment [14] was inactive.
Regarding `COc1ccc(C2CNC(=O)C2)cc1OC1CCCC1` (stereo unspecified), the outcome in [1] and in experiment [4] was inactive.
With `ONc1ccccc1`, the result in [1] and in experiment [4] was inactive.
For `Nc1ncnc2c1ncn2CCOCP(=O)(O)O`, the result in experiment [1], in experiment [5] and in experiment [4] was inactive.
With `CCN(CC)CCOc1ccccc1C(=O)CCc1ccccc1`, the outcome in experiment [6] and in experiment [2] was inactive.
